Assay results: PubChem BioAssay (NCATS)
Records with an inconclusive call do not appear. A call without a number means that no potency is given here. Active and inactive are the calls of the source. Calls come from the whole dose curve; as a rule, active = well fitted curve in the direction sought with a large enough effect; inconclusive = small, poorly fitted or top-dose-only effect, or another doubt; inactive = no such curve, though single readings can be large; an effect the other way counts as inactive or inconclusive.
Note: nearly all actives have a fitted effect of over 70% in size.

Molecular target: Luciferin 4-monooxygenase (Photinus pyralis) (UniProt P08659)
Sequence (P08659 whole entry, looked up): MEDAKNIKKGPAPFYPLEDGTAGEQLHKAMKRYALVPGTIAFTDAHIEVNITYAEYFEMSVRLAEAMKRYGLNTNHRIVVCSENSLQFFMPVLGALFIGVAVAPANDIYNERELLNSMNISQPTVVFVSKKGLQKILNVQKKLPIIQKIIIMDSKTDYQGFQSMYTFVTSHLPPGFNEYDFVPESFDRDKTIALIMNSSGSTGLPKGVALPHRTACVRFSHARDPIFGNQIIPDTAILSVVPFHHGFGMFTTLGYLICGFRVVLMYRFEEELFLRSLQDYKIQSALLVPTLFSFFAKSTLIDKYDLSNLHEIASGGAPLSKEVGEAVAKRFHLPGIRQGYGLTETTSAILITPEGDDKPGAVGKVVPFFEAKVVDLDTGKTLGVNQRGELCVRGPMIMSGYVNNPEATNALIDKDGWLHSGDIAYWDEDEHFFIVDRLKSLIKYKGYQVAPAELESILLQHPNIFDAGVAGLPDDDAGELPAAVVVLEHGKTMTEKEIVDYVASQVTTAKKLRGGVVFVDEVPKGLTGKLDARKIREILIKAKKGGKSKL
Assay: Biochemical firefly luciferase enzyme assay for NPC (AID 624030);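 note: purified P. pyralis luciferase at 10 nM with luciferin and ATP substrate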
Conditions: purified P. pyralis luciferase, luminescence, 5 min; series mostly up to 58.6 µM
How it was run: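 Purified P. pyralis luciferase at 10 nM in 50 mM Tris Acetate (final), luminescence read within 5 minutes of enzyme addition to compounds. Activity normalised to PTC124 versus DMSO; concentration-response curves classed by r2, magnitude and activity.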
With `OCC(O)COc1ccc(Cl)cc1` (centres undefined) the Potency was “inactive”. For `CN(C(=O)CO)c1c(I)c(C(=O)NCC(O)CO)c(I)c(C(=O)NCC(O)CO)c1I` (centres undefined), the Potency was “inactive”. For `O=S(=O)(O)Oc1ccc(C(c2ccc(OS(=O)(=O)O)cc2)c2ccccn2)cc1`, the Potency was “inactive”. With `CCCCC(=O)O` the Potency was “inactive”. For `C1CNCCN1`, the Potency was “inactive”. With `CCCCCCCCCCCCCCCC(=O)OC[C@@H](COP(=O)([O-])OCC[N+](C)(C)C)OC(=O)CCCCCCCCCCCCCCC` the Potency was “inactive”. With `O=P(O)(O)C(Sc1ccc(Cl)cc1)P(=O)(O)O` the Potency was “inactive”. With `CN[C@@H]1CCc2[nH]c3ccc(C(N)=O)cc3c2C1` the Potency was “inactive”. With `CCCCCCCCCCCCCCCC(=O)OCCC1CCN(CCCN2c3ccccc3Sc3ccc(S(=O)(=O)N(C)C)cc32)CC1` the Potency was “inactive”. With `CCCCCC(O)/C=C/C=O` (centres undefined) the Potency was “inactive”. With `COc1ccc(CNCC(O)COc2ccc3[nH]c(=O)ccc3c2)cc1OC` (centres undefined) the Potency was “inactive”. In the case of `Cc1c(O)cc2c(c1C)O[C@](C)(CCC[C@H](C)CCC[C@H](C)CCCC(C)C)CC2`, the Potency is reported as “inactive”. In the case of `Cc1cc(-n2c(=O)[nH]c(=O)n(C)c2=O)ccc1Oc1ccc(S(=O)(=O)C(F)(F)F)cc1`, the Potency is reported as “inactive”. With `O=C(Cn1cnnn1)N[C@@H]1C(=O)N2C(C(=O)O)=C(CSc3nncs3)CS[C@H]12` the Potency was “inactive”. For `O=P(O)(O)OC(Cn1cncn1)(Cn1cncn1)c1ccc(F)cc1F`, the Potency was “inactive”. For `C=CCNC1=C2C[C@@H](C)C[C@H](OC)[C@H](O)[C@@H](C)/C=C(\C)[C@H](OC(N)=O)[C@@H](OC)/C=C\C=C(/C)C(=O)NC(=CC1=O)C2=O`, the Potency was “inactive”. With `CCN1CCCC1CNC(=O)c1cc(S(=O)(=O)CC)ccc1OC` (centres undefined) the Potency was “inactive”. In the case of `CS(=O)(=O)Nc1cc2occ(NC=O)c(=O)c2cc1Oc1ccccc1`, the Potency is reported as “inactive”. With `CCCCc1cc2c(=O)c(C(=O)OC)c[nH]c2cc1OCc1ccccc1` the Potency was “inactive”. In the case of `COc1cc2[nH]c(C)c(CCN3CCN(c4ccccc4)CC3)c2cc1OC`, the Potency is reported as “inactive”. With `COC1C(OC(=O)/C=C/C=C/C=C/C=C/C(=O)O)CCC2(CO2)C1C1(C)OC1CC=C(C)C` (centres undefined) the Potency was “inactive”. In the case of `CCCCCCCCCCCCCCCCCC(=O)OCCO`, the Potency is reported as “inactive”. For `C[N+](C)(CCCCCC[N+](C)(C)C1c2ccccc2-c2ccccc21)C1c2ccccc2-c2ccccc21`, the Potency was “inactive”. With `COc1ccc(C2NC(=S)N3C(c4ccc(OC)c(OC)c4)NC(=S)N23)cc1OC` (centres undefined) the Potency was “inactive”. For `O.O=C([O-])CC([S-])C(=O)[O-].[Au+].[Na+].[Na+]` (centres undefined), the Potency was “inactive”. For `CC(=O)[C@@]1(O)CC[C@H]2[C@@H]3C=C(Cl)C4=CC(=O)CC[C@]4(C)[C@H]3CC[C@@]21C`, the Potency was “inactive”.

Tested on: not listed separately
Assay: S16 Schwann cell viability assay (CellTiter-Glo assay) (AID 624031); note: potency is the fitted concentration of half-maximal effect
Conditions: S16 rat Schwann cells viability, 24 h; series mostly up to 57.5 µM
How it was run: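 Following overnight culture in 10% FBS DMEM, parental S16 rat Schwann cells are dosed for 24 h at 37 °C. Viability is read as CellTiter-Glo luminescence and expressed as % activity relative to DMSO (0%) and no-cell wells.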
In the case of `C=CCNC1=C2C[C@@H](C)C[C@H](OC)[C@H](O)[C@@H](C)/C=C(\C)[C@H](OC(N)=O)[C@@H](OC)/C=C\C=C(/C)C(=O)NC(=CC1=O)C2=O`, the Potency is reported as 16.1 µM (active). With `COC1C(OC(=O)/C=C/C=C/C=C/C=C/C(=O)O)CCC2(CO2)C1C1(C)OC1CC=C(C)C` (centres undefined) the Potency was “inactive”. For `CN[C@H]1CC[C@@H](c2ccc(Cl)c(Cl)c2)c2ccccc21`, the Potency was 28.7 µM (active).
